The values that follow come from PubChem BioAssay (NCI).

A short description of test [1]: NCI Yeast Anticancer Drug Screen. Data for the rad50 strain (AID 155).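 Note: 0% = growth of vehicle-only cultures of the same strain.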 The settings on record: S. cerevisiae rad50 strain growth inhibition, stronger effect = higher value. The method, boiled down: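 Compounds were tested on a yeast strain with an engineered DNA damage repair alteration; the reported value is growth inhibition normalised to vehicle treatment.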
The nature of test [2]: NCI Yeast Anticancer Drug Screen. Data for the mec2-1 strain (AID 157). The settings on record: S. cerevisiae mec2-1 strain, stronger effect = higher value. Summed up: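 Mutant yeast (mec2-1) grown with compound; growth inhibition relative to vehicle control reported.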
Test [3] in a line: NCI Yeast Anticancer Drug Screen. Data for the sgs1 mgt1 strain (AID 161).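 Note: 0% = growth of cultures given vehicle only.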 The note with it: S. cerevisiae sgs1 mgt1 strain, stronger effect = higher value. Summed up:
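Compounds are added to genetically altered yeast, and growth is compared with cultures given vehicle alone to give percent inhibition.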

Test [4] in a line: NCI Yeast Anticancer Drug Screen. Data for the cln2 rad14 strain (AID 165).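 Note: 0% = growth equal to vehicle treated cultures.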 The note with it: S. cerevisiae cln2 rad14 strain, stronger effect = higher value. The method, boiled down:
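Readout is yeast growth inhibition versus vehicle-treated controls, using a strain with cln2 and rad14 alterations exposed to compound.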

Test [5] in a line: NCI Yeast Anticancer Drug Screen. Data for the bub3 strain (AID 167). The note with it: S. cerevisiae bub3 mutant strain, stronger effect = higher value. The method, boiled down:
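Growth of a checkpoint-deficient yeast mutant is measured after compound exposure. Values represent inhibition relative to vehicle.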

Test [6] is described as follows: NCI Yeast Anticancer Drug Screen. Data for the mlh1 rad18 strain (AID 175). The note with it: S. cerevisiae mlh1 rad18 strain growth inhibition, stronger effect = higher value. Summed up:
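Genetically defined yeast (DNA repair-deficient) exposed to compounds; growth inhibition determined relative to vehicle.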

Setting [7] is: at 5.0 µM (retest, dose inferred, filed as 0.5).
Setting [8] is: at 50.0 µM (retest, dose inferred, filed as 5.0).

Molecules are shown by their SMILES. Several values for one entry are separate records, joined by “and”; a condition that tells them apart may be missing. Equal values may be shown once. The panel holds about 79,000 compounds, 15% with a hit somewhere; the sample as a whole holds those more often. Some compounds were tested as several samples or in several runs, with calls that do not always agree. Activity calls are given as the source filed them. Cut-off read from the data, not from the text of the source: active = growth inhibition above about 70%; inactive = the rest.

As to `CN(C)C(=Nc1nc(=[N+](C)C)ss1)N(C)C`, the growth inhibition was -17% (inactive) in test [1] (setting [7]); -10% (inactive) in test [1] (setting [8]); 93% (active) in test [1] (at 50.0 µM); 3% (inactive) in test [2] (setting [7]); 8% (inactive) in test [2] (setting [8]); 44.2% (inactive) in test [2] (at 50.0 µM). Besides, the growth inhibition in test [3] (setting [7]) was 8% (inactive); in test [3] (setting [8]) it was -19% (inactive); in test [3] (at 50.0 µM), 86% (active); in test [4] (setting [7]) it was 12% (inactive); in test [4] (setting [8]), 13% (inactive); in test [4] (at 50.0 µM), 30.4% (inactive). Also, the growth inhibition in test [5] (setting [7]) was 10% (inactive); in test [5] (setting [8]), 10% (inactive); in test [5] (at 50.0 µM) it was 49.4% (inactive); in test [6] (setting [7]), 15% (inactive); in test [6] (setting [8]) it was 13% (inactive); in test [6] (at 50.0 µM) it was 81.8% (active).
`CCOC(=O)/C(C#N)=C\c1ccc([N+](=O)[O-])o1`: the growth inhibition in test [1] (setting [7]) is 15% (inactive); in test [1] (setting [8]), 98% (active); in test [1] (at 50.0 µM), -8.25% (inactive) and 99% (active); in test [2] (setting [7]), 12% (inactive); in test [2] (setting [8]), 99% (active); in test [2] (at 50.0 µM), -12.1% (inactive) and 99.3% (active). Besides, the growth inhibition was 8% (inactive) in test [3] (setting [7]); 99% (active) in test [3] (setting [8]); -20.9% (inactive) and 99.3% (active) in test [3] (at 50.0 µM); 4% (inactive) in test [4] (setting [7]); 98% (active) in test [4] (setting [8]); 19.1% (inactive) and 99% (active) in test [4] (at 50.0 µM). In addition, the growth inhibition in test [5] (setting [7]) was 12% (inactive); in test [5] (setting [8]), 99% (active); in test [5] (at 50.0 µM), -13.4% (inactive) and 99.2% (active); in test [6] (setting [7]), 16% (inactive); in test [6] (setting [8]), 99% (active); in test [6] (at 50.0 µM), -16.9% (inactive) and 99% (active).
Take `NNc1c2ccccc2nc2ccccc12`: the growth inhibition was 9% (inactive) in test [1] (setting [7]); 79% (active) in test [1] (setting [8]); 21.1% (inactive) and 95.8% (active) in test [1] (at 50.0 µM); 6% (inactive) in test [2] (setting [7]); 43% (inactive) in test [2] (setting [8]); 18.4% (inactive) and 85.8% (active) in test [2] (at 50.0 µM). The growth inhibition in test [3] (setting [7]) was 1% (inactive); in test [3] (setting [8]), 47% (inactive); in test [3] (at 50.0 µM) it was -10% (inactive) and 94% (active); in test [4] (setting [7]) it was 4% (inactive); in test [4] (setting [8]), 38% (inactive); in test [4] (at 50.0 µM) it was -19.1% (inactive) and 92.5% (active). In addition, the growth inhibition is -5% (inactive) in test [5] (setting [7]); 48% (inactive) in test [5] (setting [8]); -21.5% (inactive) and 93.5% (active) in test [5] (at 50.0 µM); 2% (inactive) in test [6] (setting [7]); 86% (active) in test [6] (setting [8]); 8.4% (inactive) and 96.8% (active) in test [6] (at 50.0 µM).
With `Fc1ccc(/C=C2\COCC3=C2NC(=S)NC3c2ccc(F)cc2)cc1` (stereo unspecified), the growth inhibition in test [1] (setting [7]) was 32% (inactive); in test [1] (setting [8]) it was 98% (active); in test [1] (at 50.0 µM), 88.6% (active); in test [2] (setting [7]), 28% (inactive); in test [2] (setting [8]), 99% (active); in test [2] (at 50.0 µM) it was 93% (active). For the same compound, the growth inhibition in test [3] (setting [7]) was 72% (active); in test [3] (setting [8]), 99% (active); in test [3] (at 50.0 µM), 91.2% (active); in test [4] (setting [7]), 59% (inactive); in test [4] (setting [8]), 99% (active); in test [4] (at 50.0 µM) it was 90.5% (active). Moreover, the growth inhibition is 77% (active) in test [5] (setting [7]); 100% (active) in test [5] (setting [8]); 90.7% (active) in test [5] (at 50.0 µM); 26% (inactive) in test [6] (setting [7]); 98% (active) in test [6] (setting [8]); 90.7% (active) in test [6] (at 50.0 µM).
Turning to `Nc1ccc2c(n1)NCC/C2=N\Nc1ccccc1`, the growth inhibition in test [1] (setting [7]) is 1% (inactive); in test [1] (setting [8]), 72% (active); in test [1] (at 50.0 µM) it was 90.5% (active); in test [2] (setting [7]) it was -2% (inactive); in test [2] (setting [8]), 60% (inactive); in test [2] (at 50.0 µM), 78.3% (active). Moreover, the growth inhibition is -4% (inactive) in test [3] (setting [7]); 69% (inactive) in test [3] (setting [8]); 79% (active) in test [3] (at 50.0 µM); -2% (inactive) in test [4] (setting [7]); 23% (inactive) in test [4] (setting [8]); 60.9% (inactive) in test [4] (at 50.0 µM). Further, the growth inhibition in test [5] (setting [7]) is -5% (inactive); in test [5] (setting [8]), 91% (active); in test [5] (at 50.0 µM) it was 87.8% (active); in test [6] (setting [7]), 0% (inactive); in test [6] (setting [8]), 92% (active); in test [6] (at 50.0 µM) it was 98% (active).
Turning to `CCCCCCCCCC(=O)c1ccc(O)c(O)c1O`, the growth inhibition was 99% (active) in test [1] (setting [7]); 98% (active) in test [1] (setting [8]); 90.3% (active) in test [1] (at 50.0 µM); 99% (active) in test [2] (setting [7]); 98% (active) in test [2] (setting [8]); 91.8% (active) in test [2] (at 50.0 µM). Further, the growth inhibition in test [3] (setting [7]) was 44% (inactive); in test [3] (setting [8]), 94% (active); in test [3] (at 50.0 µM), 93.1% (active); in test [4] (setting [7]), 63% (inactive); in test [4] (setting [8]), 96% (active); in test [4] (at 50.0 µM) it was 91.1% (active). The growth inhibition was 77% (active) in test [5] (setting [7]); 79% (active) in test [5] (setting [8]); 90.5% (active) in test [5] (at 50.0 µM); 100% (active) in test [6] (setting [7]); 99% (active) in test [6] (setting [8]); 89.7% (active) in test [6] (at 50.0 µM).
For `CCCCCCCCCCCC(=O)CN1CCOCC1`, the growth inhibition was 34% (inactive) in test [1] (setting [7]); 99% (active) in test [1] (setting [8]); 98.9% (active) in test [1] (at 50.0 µM); 25% (inactive) in test [2] (setting [7]); 100% (active) in test [2] (setting [8]); 99.8% (active) in test [2] (at 50.0 µM). For the same compound, the growth inhibition is 47% (inactive) in test [3] (setting [7]); 99% (active) in test [3] (setting [8]); 61.9% (inactive) in test [3] (at 50.0 µM); 39% (inactive) in test [4] (setting [7]); 99% (active) in test [4] (setting [8]); 97.8% (active) in test [4] (at 50.0 µM). In addition, the growth inhibition is 87% (active) in test [5] (setting [7]); 99% (active) in test [5] (setting [8]); 99.7% (active) in test [5] (at 50.0 µM); 31% (inactive) in test [6] (setting [7]); 99% (active) in test [6] (setting [8]); 99.2% (active) in test [6] (at 50.0 µM).
